SMILES strings stand for the structures. The campaign covered roughly 2,300 compounds. About 1,700 (74%) were called active. No rule for the calls is given here. The set was probably picked from earlier hits. The list shows a part of the results. Results with a measured potency or affinity are listed apart.

The assay is described as follows: Confirmatory growth inhibition assay, Mycobacterium tuberculosis H37Rv, absence of glycerol (AID 449764).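 Also: growth read after 7 days of incubation.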 The note with it: no glycerol; series mostly up to 100 µM.
For the molecule `C=CCn1c(Cc2cccs2)nnc1SCC(=O)Nc1ccc(C(=O)OCC)cc1`, the molecule was called inactive.
With `CCCCCCCC(=O)N/N=C(/C)c1c(O)cc(C)oc1=O`, the call was inactive.
The same measure for `CN1CCN(CC/C=C2/c3ccccc3Sc3ccc(S(=O)(=O)N(C)C)cc32)CC1`: “inactive”.
Regarding `O=c1oc2cc(O)ccc2c2ccccc12`, the call was inactive.
On to `CCCCCOc1ccc(N2C(=O)C3C4C=CC(C3C2=O)N(C)C4=O)cc1` (stereo unspecified), for which the outcome was inactive.
The same measure for `O=c1c2cc(-c3ccccc3)sc2ncn1/N=C/c1ccco1`: “inactive”; for `O=C(NC1CCCCC1)C(c1ccc2ncccc2c1)N(Cc1ccco1)C(=O)c1ccc2c(c1)OCCO2` (stereo unspecified): “inactive”; for `CCCCc1ccc(NC=C2C(=O)OC3(CCCCC3)OC2=O)cc1`: “inactive”.
On to `O=C(Nc1ccc(N2CCOCC2)c(Cl)c1)c1c(F)c(F)c(F)c(F)c1F`, for which the outcome was inactive.
`Cc1cc(N2CCCCC2)n2ncc(-c3ccc(Cl)cc3)c2n1`: the molecule was classed as inactive.
As for `CCSCc1nnc(SCC(=O)Nc2cccc(SC)c2)n1C`, the result was inactive.
As for `Cc1ccc(C(=O)N/N=C/C=C/c2ccccc2)cc1`, the molecule was called inactive.
To `Cc1nn(Cc2ccccc2)c(C)c1C(=O)OCC(=O)c1cc(C)n(CC(F)(F)F)c1C` belongs “inactive”.
Consider `CCCCCC(=O)Nc1cccc2ccccc12`, for which the molecule was classed as inactive.
Turning to `Cc1cc(C)c2nc(N3CCCC(C(=O)N4CCN(c5ncccn5)CC4)C3)sc2c1` (stereo unspecified), the molecule was classed as inactive.
To `Cc1c(NC(=O)c2ccc([N+](=O)[O-])o2)cccc1-c1nc2ncccc2o1` belongs “inactive”; to `CCCCCOC(=O)Nc1nnc(CCCCC)s1`, “inactive”.
With `C/C(CC(=O)Nc1ccc(C)c(Cl)c1)=N\NC(=O)Cc1cnc(N)s1`, the result was inactive.
`Cc1ccc(N/N=C/C=C/c2ccco2)cc1`: the molecule was called inactive.
Turning to `CCOC(=O)N1CCN=C1SCc1ccc(C(F)(F)F)cc1`, the call was inactive.
For `O=C(CSc1nc2ccccc2[nH]1)N1c2ccccc2Sc2ccccc21`, the outcome was inactive.
For the molecule `CCOC(=O)Oc1ccc2oc(C)c(C(=O)OCCOC)c2c1`, the call was inactive.
As for `C=CC[N@@+]12CC[C@]34c5ccccc5N5/C=C6\C7N(/C=C(\C53)[C@@H](C[C@@H]41)/C(=C/CO)C2)c1ccccc1[C@@]71CC[N@@+]2(CC=C)C/C(=C\CO)[C@@H]6C[C@@H]12` (stereo partly specified), the molecule was called inactive.
Turning to `CCOC(=O)c1c(CN2CCN(Cc3ccccc3)CC2)n(C)c2cc(Br)c(OC)cc12`, the outcome was inactive.
To `O=C1N[C@@H](Cc2ccccc2)C(=O)N2[C@H]3Nc4ccccc4[C@@]3([C@]34C[C@H]5C(=O)N[C@@H](Cc6ccccc6)C(=O)N5[C@H]3Nc3ccccc34)C[C@@H]12` belongs “inactive”; to `CCC(=O)c1coc2ccc(O)cc12`, “inactive”; to `CC(C)NCC(O)c1ccc(O)c(O)c1` (stereo unspecified), “inactive”.
As for `CCc1ccc(-n2nc3cc(C)c(N)cc3n2)cc1`, the call was inactive.
Consider `CCOc1ccc(N2C(=O)CS/C2=C(\C(Cl)=C(Cl)Cl)[N+](=O)[O-])cc1`, for which the call was inactive.
Consider `CC(=O)c1c(C)n([O-])c2cc(F)c(F)cc2[n+]1=O`, for which the outcome was inactive.
The same measure for `CCCCn1c(-c2ccc(C(C)(C)C)cc2)nc2cc3[nH]c(=O)c(C(C)C)nc3cc21`: “inactive”.
With `Cc1nn(-c2ccccc2)c(N2CCCC2)c1/C=N/Nc1ccc(S(N)(=O)=O)cc1[N+](=O)[O-]`, the molecule was classed as inactive.
As for `CC(=O)/C(=N\Nc1ccc(C)cc1)N1CCOCC1`, the result was inactive.
`Cc1ccc(C(=O)CCC(=O)OCC(=O)Nc2c(C)nn(-c3ccccc3)c2C)cc1`: the result was inactive.
For `CCCCCn1c(CN2CCN(c3cccc(Cl)c3)CC2)nc2c1c(=O)[nH]c(=O)n2C`, the molecule was classed as inactive.
On to `Cc1ccc(Sc2ccc(/C=C3/C(=O)NN(c4ccccc4)C3=O)o2)cc1`, for which the call was inactive.
Take `CSc1cccc(N=C2C(=O)Nc3ccccc32)c1`: the call was inactive.
To `COc1cccc(C(=O)/C=C2\Sc3ccccc3N2C)c1` belongs “inactive”.
Regarding `Fc1ccc(-c2nnc(CSc3nnc(-c4cccs4)o3)o2)cc1`, the call was inactive.
On to `CC/C(=C\C(=O)c1cccnc1)Nc1ccc(C)c(C)c1`, for which the call was inactive.
Turning to `C=C(C)C1CC=C(C)/C(=N/NC(=O)CNc2ccc(OCC)cc2)C1` (stereo unspecified), the result was inactive.
Regarding `Cc1[nH]nc2nc3c(c(OC(=O)c4ccccc4)c12)c(=O)n(C)c(=O)n3C`, the result was inactive.
In the case of `O=C1CC(Nc2ccc3ccccc3c2)C(=O)N1Cc1ccccc1` (stereo unspecified), the molecule was called inactive.
`O=C(COC(=O)C1CCN(c2ccc(C(F)(F)F)cn2)CC1)Nc1ccc(F)cc1[N+](=O)[O-]`: the molecule was called inactive.
Consider `Cc1ccc(N=Nc2c(C)[nH]n(C(N)=S)c2=O)cc1`, for which the outcome was inactive.
`O=C(Nc1cccc(C(F)(F)F)c1)c1ccc2nc(-c3ccco3)c(-c3ccco3)nc2c1`: the molecule was classed as inactive.
Take `Nc1cccc(-c2cc3ccccc3oc2=O)c1`: the molecule was called inactive.
Turning to `CC(C)c1nnc(NC(=O)CCC(=O)N2CCN(c3ccc(Cl)cc3)CC2)s1`, the result was inactive.
With `CCCC(=O)Nc1sc2c(c1C#N)CCCCC2`, the result was inactive.
`O=[N+]([O-])c1ccc(COc2ccc(-c3[nH]ncc3-c3ccc(Cl)cc3)c(O)c2)cc1`: the outcome was inactive.
In the case of `Cc1nc(S/C(=C/c2ccc(-c3ccc(Cl)cc3)o2)C(=O)O)n[nH]1`, the call was inactive.
`Cc1ccc(NN=C2c3ccccc3-c3ccccc32)cc1`: the outcome was inactive.
For `CN1CCC(=NNC(=O)C(=O)Nc2ccccc2F)CC1`, the molecule was classed as inactive.
The same measure for `O=C(Nc1cccc(-c2ccc(N3CCCCC3)nn2)c1)c1ccc(Br)o1`: “inactive”; for `CCOC(=O)c1sc(C)c2c(=O)n(CC(=O)c3ccc(Br)cc3)nnc12`: “inactive”.
Consider `CCOC(=O)c1ccc(N2CC(O)=C(c3nc4ccccc4c(=O)[nH]3)C2=N)cc1`, for which the result was inactive.
For `CCN(CC)S(=O)(=O)c1cccc(NC(=O)Nc2cccc(C(F)(F)F)c2)c1`, the outcome was inactive.
With `Cc1ccc(-c2cccc(NC(=O)C3C4C=CC(C4)C3C(=O)O)c2)o1` (stereo unspecified), the molecule was classed as inactive.
Turning to `CC1Nc2ncnc(N3CCN(c4ccccc4)CC3)c2N(Cc2ccc(Br)cc2)C1=O` (stereo unspecified), the molecule was classed as inactive.
On to `COc1cc2[nH]c3c(N4CCN(c5ccccn5)CC4)ncnc3c2cc1OC`, for which the result was inactive.
As for `Clc1ccc(CSc2ncn[nH]2)cc1`, the molecule was classed as inactive.
With `COc1ccc(-c2ccnc3nc(N4CCN(c5ccccc5)CC4)nn23)cc1`, the outcome was inactive.
With `c1ccc(CCN2CN=C(Nc3nc4ccccc4o3)NC2)cc1`, the call was inactive.
Consider `Cc1ccc(NC(=O)COC(=O)c2ccc(=O)n(Cc3ccccc3)n2)cc1F`, for which the molecule was classed as inactive.
For `COc1cc(OC)nc(Oc2ccccc2C(=O)Oc2ccc(Cl)cc2)n1`, the molecule was classed as inactive.
Consider `CCNc1nc(NC(C)(C)C)nc(N2CCCCC2)n1`, for which the molecule was classed as inactive.
In the case of `O=C(CCCC(=O)OCC(=O)c1cccs1)Nc1ccc(Oc2ccccc2)cc1`, the result was inactive.
With `COc1ccc(N2COC3c4cccc5cccc(c45)C32)cc1` (stereo unspecified), the outcome was inactive.
Turning to `Brc1ccc(-c2ccc(/C=N/Nc3nncc(-c4ccccc4)n3)o2)cc1`, the result was inactive.
The same measure for `Cn1nnc(NC(=S)NC(=O)c2ccc(-c3ccc(Br)cc3)o2)n1`: “inactive”.
The same measure for `Cc1ccc(N/C=C2\C(=O)C3(C)CCC2C3(C)C)cc1C` (stereo unspecified): “inactive”; for `Cc1cc(C(=O)N/N=C/c2ccc(-c3ccc([N+](=O)[O-])cc3Cl)o2)n[nH]1`: “inactive”; for `Cc1ccc(-c2cc(C(F)(F)F)n3nc(C(=O)NCCCn4ccnc4)cc3n2)cc1C`: “inactive”.
To `CCOC(=O)/C(=N\Nc1ccc(Br)cc1)N1CC(C)OC(C)C1` (stereo unspecified) belongs “inactive”; to `C=CCn1c(=O)/c(=C/c2ccc(Cl)cc2)s/c1=C(/C#N)c1nnc2n1CCCCC2`, “inactive”.
For the molecule `Nc1ccc2c(c1)oc1ccccc12`, the molecule was called inactive.
In the case of `CCOC(=O)NNc1ccccc1`, the outcome was inactive.
As for `CC1(CCc2ccccc2)NC(=S)N(c2ccc(Cl)cc2)N1` (stereo unspecified), the outcome was inactive.
Consider `Cn1c(=O)c2[nH]c(-c3ccc(S(=O)(=O)O)cc3)nc2n(C)c1=O`, for which the molecule was called inactive.
On to `COc1ccc(NC2=C(C(C)=O)C(c3ccc4c(c3)OCO4)C(C(C)=O)C(C)(O)C2)cc1` (stereo unspecified), for which the call was inactive.
Consider `Nc1ccc(Oc2ccc3c(c2)OCO3)cc1`, for which the outcome was inactive.
To `Nc1ccc2c(c1)nnn2-c1ccccc1` belongs “inactive”; to `O=S(=O)(Nc1ccn(-c2ccccc2)n1)c1ccc(Br)cc1`, “inactive”; to `Cc1ccc(S(=O)(=O)c2nc(Nc3nccs3)sc2Cl)cc1`, “inactive”.
Turning to `O=C(CSc1nc2cc(Cl)ccc2o1)c1cccs1`, the outcome was inactive.
On to `COC12C(COC(N)=O)C3=C(C(=O)C(C)=C(N)C3=O)N1CC1C2N1C` (stereo unspecified), for which the molecule was called inactive.
For the molecule `Oc1ccc(Br)cc1/C=N/Nc1nc(N2CCCCC2)nc(N2CCOCC2)n1`, the molecule was classed as inactive.
Turning to `Nc1ccc(CCc2ccc(N)cc2)cc1`, the molecule was classed as inactive.
Turning to `COc1cc(/C=N/N(C)c2ccccc2)cc(Cl)c1O`, the result was inactive.
As to `COc1cc2c(-c3ccc4[nH]ccc4c3)c(-c3ccc(C#N)cc3)oc(=O)c2cc1OC`, the molecule was classed as inactive.
The same measure for `O=C1NC(=O)/C(=C/c2ccc(-c3cccc([N+](=O)[O-])c3)o2)S1`: “inactive”.
With `O=[N+]([O-])c1ccc(-c2ccc(/C=N/c3c(-c4ccco4)nc4ccccn34)o2)cc1`, the outcome was inactive.
With `O=[N+]([O-])c1ccc(-c2csc(NN=C3CCCC3)n2)cc1`, the outcome was inactive.
Turning to `Nc1c(C(=O)Nc2ccc(Br)cc2)sc2nc(-c3ccco3)ccc12`, the result was inactive.
For `CCCCn1cnc2cc(NCc3cccc(OC)c3O)ccc21`, the molecule was called inactive.
As to `COc1ccc(NC(C#N)c2ccc(OC)cc2)cc1` (stereo unspecified), the molecule was classed as inactive.
For the molecule `Nc1ccn([C@@H]2O[C@H](CO)[C@@H](O)C2O)c(=O)n1` (stereo partly specified), the molecule was called inactive.
For `O=C(CSCC(=O)Nc1ccc2ccccc2c1)NCc1ccccc1`, the molecule was called inactive.
On to `Cn1ccnc1-c1nnn(-c2ccc(Cl)c(Cl)c2)n1`, for which the outcome was inactive.
Turning to `CCOc1ccc(-n2c(-c3ccc(Br)cc3)c[n+]3c2CCCCC3)cc1`, the molecule was classed as inactive.
For `c1ccc(Cn2nnc3c(N4CCc5ccccc5C4)ncnc32)cc1`, the result was inactive.
To `Cn1c(=O)c(C(=O)COC(=O)c2cc(C(F)(F)F)nc3c(C(F)(F)F)cccc23)c(N)n(CC2CC2)c1=O` belongs “inactive”.
For the molecule `Cc1cc(NC(=O)c2noc3c2CCCC3)nn1Cc1ccc(Cl)cc1`, the call was inactive.
As to `Cc1ccc(NC(=O)/C(Cl)=C\c2ccccc2)cc1`, the molecule was called inactive.
Take `Nc1ccc2c(c1)Cc1ccccc1-2`: the outcome was inactive.
For the molecule `C/C=C(\C)C(=O)Nc1cccc(C2=NOC3(C2)C[C@H](C(N)=O)N(C(=O)c2cc([N+](=O)[O-])cc([N+](=O)[O-])c2)C3)c1` (stereo partly specified), the molecule was called inactive.
